Screening results as filed in PubChem.
ELG1 DNA repair: inhibitors of ELG1-dependent DNA repair in HEK293T cells; HEK293T ELG1-luciferase reporter, luminescence, 16 h; DNA damage induced by 5-fluorouridine; actives 2.3% (n = 330,000); AID 504467; Potency, µM (series often up to 46.1 µM), most hits filed as inhibitors; further: nearly all actives have a fitted effect of over 55% in size
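Quantitative HTS, concentration-response format. 2,000 cells/well co-treated with 5-fluorouridine and compound, 16 hr in 5% CO2 at 37 °C; ONE-Glo luminescence read after 30 min.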
SMN2 splice enh: enhancers of SMN2 splice variant expression; actives 2.8% (n = 210,000); Potency, µM (series often up to 46.1 µM), hits mostly activators; HEK293 SMN2-luciferase splicing reporter, luminescence, 30-36 h; further: nearly all actives have a fitted effect of over 55% in size
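HEK293 cells carry an SMN2 […]–luciferase reporter in which exon 7 inclusion puts luciferase in frame. Cells were plated 10-12 h before compound addition, then incubated 30-36 h at 37C. ONE-Glo luminescence was read; sodium butyrate at 4.5 mM final served as control.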
FLuc modulator: inhibits or activates purified firefly luciferase, miR-21 counter-screen. purified FLuc, Km substrates, luminescence inhibition. Potency, µM (titrated, usually from 57.5 µM), actives largely listed as inhibitors. actives 6.9% (n = 360,000); further: nearly all actives have a fitted effect of over 55% in size
Target sequence (P08659 whole entry, looked up): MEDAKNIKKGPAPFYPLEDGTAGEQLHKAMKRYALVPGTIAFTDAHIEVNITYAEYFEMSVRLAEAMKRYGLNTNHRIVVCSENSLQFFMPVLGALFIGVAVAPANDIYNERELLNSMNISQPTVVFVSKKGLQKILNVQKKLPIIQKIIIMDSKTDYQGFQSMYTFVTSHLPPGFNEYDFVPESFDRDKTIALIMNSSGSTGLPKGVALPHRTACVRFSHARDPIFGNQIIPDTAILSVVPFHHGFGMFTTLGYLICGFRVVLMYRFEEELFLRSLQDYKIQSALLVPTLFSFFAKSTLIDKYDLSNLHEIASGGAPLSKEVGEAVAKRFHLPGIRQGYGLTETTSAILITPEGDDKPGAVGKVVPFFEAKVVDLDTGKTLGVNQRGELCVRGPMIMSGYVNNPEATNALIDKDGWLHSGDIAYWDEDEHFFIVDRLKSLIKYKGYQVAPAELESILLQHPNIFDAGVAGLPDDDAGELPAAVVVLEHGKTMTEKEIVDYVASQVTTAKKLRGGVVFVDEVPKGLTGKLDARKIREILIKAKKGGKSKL
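Purified P. pyralis luciferase (10nM final) with 10uM D-luciferin and 10uM ATP (Km levels) in 50mM Tris acetate pH 7.5, 10mM Mg acetate, 0.01% Tween-20, 0.05% BSA; qHTS 6-point titration, ~60 µM downward; luminescence read.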
NPC1 promoter act: activates the NPC1 promoter; Potency, µM (series often up to 9.22 µM), most hits filed as activators; Huh7 NPC1 promoter luciferase reporter, 24 h; actives 2.4% (n = 320,000); further: nearly all actives have a fitted effect of over 60% in size
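Stably transfected Huh7 (NPC1 promoter→luciferase), 1500 cells/well in Opti-MEM + 10% FBS, 2 h settle, then compound 24 h at 37 °C. Luminescence after 10 min with Amplite reagent.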
Rab9 promoter act: activates the Rab9 promoter. actives 2.8% (n = 320,000). Potency, µM (highest dose often 9.22 µM), usual class: activators. Huh7 Rab9 promoter-luciferase reporter, luminescence, 24 h. AID 485297; further: nearly all actives have a fitted effect of over 60% in size
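Promoter activation is measured as luciferase luminescence in Huh7 cells stably transfected with a Rab9 promoter–luciferase construct, following 24 h compound exposure at 37 °C and 10 min reagent incubation at ambient temperature.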
ELG1 genotoxic: inducers of genotoxicity in HEK293T ELG1-luciferase cells; Potency, µM (top dose mostly 46 µM), usual class: activators; HEK293T ELG1-luciferase reporter, luminescence, 16 h; actives 1.3% (n = 330,000); further: nearly all actives have a fitted effect of over 60% in size
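After overnight (16 hr) compound treatment at 37 °C, ELG1-luciferase HEK293T cells were lysed with ONE-Glo; luminescence quantified 30 min later at room temperature.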
Hits are given with their value; n = inactive; u = inconclusive; x = no result given; [ ] = dose if it differs, or a comment. Compounds with a hit are over-represented: about 9.2% of the library has one in this group of screens. The call rests on the fitted dose curve; in most records, active means well fitted curve in the direction sought with a large enough effect; inconclusive means small, poorly fitted or top-dose-only effect, or another doubt; inactive means no such curve, though single readings can be large; an effect the other way counts as inactive or inconclusive.

SMILES	ELG1 DNA repair	SMN2 splice enh	FLuc modulator	NPC1 promoter act	Rab9 promoter act	ELG1 genotoxic
CCCCC(=O)/C=C/n1c(=S)oc2ccccc21	u	n[1.84 µM]	2.4µM	n	n	n
Cc1cc(Br)cc(C)c1NC(=O)c1cnc2ccccn2c1=O	x	n	n	x	x	x
CCCCCCNCC1OCc2ccccc2CO1	n	n	n	n	n	n
CC(=O)Nc1sc(N/N=C/c2ccccc2F)nc1-c1ccc(C)cc1	n	x	7.6µM	n	n	n
COc1ccc(-c2nc3ccccc3s2)cc1NC(=O)c1cc2ccccc2o1	x	n	n	x	x	x
Cc1ccn(CCNC(=O)C2CCC(=O)N(CCc3ccc(Cl)cc3)C2)n1 (stereo unspecified)	n	x	n	n	n	n
O=C(Nc1ccccc1F)c1oc2ccccc2c1NC(=O)C12CC3CC(CC(C3)C1)C2	x	n	n	x	x	x
O=C(CN1C(=O)C2CC=CCC2C1=O)NCC(=O)Nc1ccc(F)c(F)c1 (stereo unspecified)	n	x	n	n	n	n
Cc1ccc(N2Cc3ccccc3C2=O)cc1	u	x	1.9µM	0.447µM	0.501µM	1.64µM
Nc1c(C(=O)O)ccc2c1C(=O)c1ccccc1C2=O	n	n	19µM	n	n	n
CCN(CC)c1ccc(-c2nn3c(-c4cccnc4)nnc3s2)cc1	n	n	21.3µM	n	n	n
COC(=O)/C=c1/sc2nc3ccccc3n2c1=O	n	u	u	n	n	n
CC(Oc1ccc(F)cc1)C(=O)Nc1cc(S(=O)(=O)N2CCOCC2)ccc1N1CCCCC1 (stereo unspecified)	n	x	n	n	n	n
O=C(Nc1ccc2c(c1)OCCO2)c1ccc(Br)cc1	u	x	1.1µM	2.5µM	1.3µM	u
CCCC[C@@H]1C[C@H]1C(NC(=O)c1cccs1)c1ccc(-c2ccccc2)cc1 (stereo partly specified)	x	n	x	x	x	x
COc1cccc(-c2cc(C(F)(F)F)n3nc(C(=O)N4CCCCC4c4cccnc4)cc3n2)c1 (stereo unspecified)	20.6µM	n	15.1µM	n	n	n
Cc1cc(C(C)(C)C)oc1C(=O)N(CC(=O)NC1CCCC1)Cc1ccccc1Cl	n	n	n	n	n	n
Cc1ccc(C)c(-c2[nH]c3c(c2-c2c(-n4cccc4)n(C)c(=O)[nH]c2=O)c(=O)[nH]c(=O)n3C)c1	x	x	n	x	x	x
O=C1c2ccccc2[C@@H]([C@@H]2c3ccccc3C(=O)c3cc(Br)ccc32)c2ccc(Br)cc21	x	n[9.22 µM]	x	x	x	x
CC(NS(=O)(=O)c1cn(C)c(=O)n(C)c1=O)c1ccccc1 (stereo unspecified)	n	x	n	n	n	n
Cc1ccc(OCC(=O)Nc2ccc3nc(SCC(=O)N4CCCC4)sc3c2)cc1	x	x	n	x	x	x
COc1cccc(NC(=O)Nc2cccn(Cc3ccccc3)c2=O)c1	n	n	17µM	n	n	n
CCN(CC(=O)NCc1ccc(F)cc1)C(=O)c1ccc(C(=O)c2ccccc2)cc1	n	x	n	n	n	n
CCOC(=O)c1c(NC(=O)c2cc(-c3ccc(Br)cc3)on2)sc(C)c1C	x	n	n	x	x	x
COc1ccccc1NC(=S)N1CCC(c2nc3cc(C)c(C)cc3[nH]2)CC1	n	n	13µM	n	n	n
SMILES	ELG1 DNA repair	SMN2 splice enh	FLuc modulator	NPC1 promoter act	Rab9 promoter act	ELG1 genotoxic
C#CCn1cccc(C(=O)Nc2ccc(OC)cc2)c1=O	u	x	19µM	n	n[1.84 µM]	n
O=C(Nc1cccc(NC(=S)NC(=O)c2cccs2)c1)c1ccccc1	n	n	n	n	n	n
COc1cc(NC(=O)c2cc3sccc3n2C)cc(OC)c1	u	12.6µM	8.49µM	n	n	5.8µM
O=C(NCCc1ccccc1)c1ccccc1Cl	u	x	1.9µM	0.35µM	0.45µM	u
COc1ccc(C(=O)Nc2nnc(Cc3ccc(OC)c(OC)c3)s2)c(OC)c1	n	x	26.9µM	n	n	n
COc1ccccc1OC(C)C(=O)Nc1cccc(-c2nc3ccccc3s2)c1 (stereo unspecified)	x	x	11µM	x	x	x
